As a reminder, the inhibition is the change of the read-out against control, counted positive when it falls.

The whole screen tested about 200,000 compounds, of which about 18,000 (9%) were called active. Cut-off read from the data, not from the text of the source: active = inhibition above about 50%; inactive = the rest. Shown is part of a subset that was picked to be rich in actives.

The nature of this assay: antileishmanial activity against promastigotes – primary screen (AID 1063).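 Note: promastigotes grown with compound for 44 hours at 28 °C.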 The conditions noted are these: Leishmania major promastigotes, resazurin fluorescence viability; at 10 µM; stronger effect = higher value. A general note: Resazurin is reduced to fluorescent resorufin, in cell work by metabolically active cells.
Consider `Cc1ccsc1C(=O)C1CCCN(Cc2ccc(O)cc2)C1` (centres undefined), for which the inhibition is 83.9% (active).

With `C[C@@]1([C@@H](NP(=O)(c2ccccc2)c2ccccc2)c2ccccc2)C[C@H]1CCO`, the inhibition was -1.91% (inactive).

For the compound `N=c1ccccn1Cc1ccccc1`, the inhibition is -0.35% (inactive).

For the compound `CCN(CC)P(=O)(Oc1cccc(C)c1)N(CC)CC`, the inhibition is 22.5% (inactive).

On to `CC(C)CN1CCN(Cc2ccccc2C(F)(F)F)CC1CCO` (centres undefined), for which the inhibition is 1.28% (inactive).

Regarding `CNC(=S)N/N=C1\C2CN3CCN(C2)CC1(c1ccccc1)C3`, the inhibition was -5.87% (inactive).

As for `O=[N+]([O-])c1ccc(C2C3C(c4ccccc4)=NC4(CCCCC4)N32)cc1` (centres undefined), the inhibition is 19.8% (inactive).

Turning to `C[N+]12CN3CN(CN(C3)C1)C2`, the inhibition is 93.8% (active).

In the case of `O=C(CN1CCCC1=O)NCCc1ccccc1`, the inhibition was -2.62% (inactive).

As for `CC(C)(C)c1ccc(CN2C(=O)CN=C(c3ccccc3)c3ccccc32)cc1`, the inhibition was 97.3% (active).

As for `O=C(Cc1ccccc1[N+](=O)[O-])N1CCN(Cc2ccc3c(c2)OCO3)CC1`, the inhibition was 48% (inactive).

In the case of `Cc1cc(C)cc(NC(=S)NC2CC3CCCC(C2)N3Cc2cccs2)c1` (centres undefined), the inhibition was 87.3% (active).

Consider `Cc1cc(C=C2C(=O)NC(=O)NC2=O)c(C)n1-c1ccncc1`, for which the inhibition is 0.48% (inactive).

With `COc1cc(Cn2c(N)c(C(=O)NCc3ccco3)c3nc4ccccc4nc32)cc(OC)c1OC`, the inhibition is 100% (active).

In the case of `CC(C)c1ccc(OCC(=O)N2CCN(C)CC2)c(Br)c1`, the inhibition is 37.9% (inactive).

For `COc1ccc(CN2CCN(c3ccccc3F)CC2)c(OC)c1`, the inhibition was 9.36% (inactive).

Turning to `N#Cc1ccc(Cn2cc(C(=O)c3ccco3)c3ccccc32)cc1`, the inhibition is 93.3% (active).

On to `COc1ccc(C2N3CC(C)(C)CN23)cc1` (centres undefined), for which the inhibition is -5.78% (inactive).

In the case of `Cc1nc2ccccn2c1P(=S)(N1CCCCC1)N1CCCCC1`, the inhibition was 97.4% (active).

As to `CCOC(=O)C1(CCc2ccccc2)CCN(Cc2ccco2)CC1`, the inhibition was 9% (inactive).

Take `CC(C)(C)c1ccc(OC(=O)N2CCCCC2)cc1`: the inhibition was -10.5% (inactive).

With `COc1ccccc1N=C1SCCCN1C`, the inhibition is -5.49% (inactive).

Consider `CN1CCN(C(=S)SCC(=O)Nc2ccc(Cl)cc2C(=O)c2ccccc2)CC1`, for which the inhibition was 8.25% (inactive).

Turning to `O=C1NC(=O)N(c2ccc(F)cc2)C(=O)/C1=C/c1ccc2c(c1)CCCN2Cc1ccccc1`, the inhibition is 7.8% (inactive).

Turning to `N#CC1=C(N)Oc2c(c(=O)oc3ccccc23)C1c1ccccc1OC(=O)c1cccs1` (centres undefined), the inhibition is 8.6% (inactive).

On to `OC(Cn1c2ccccc2c2ccccc21)C[n+]1ccccc1` (centres undefined), for which the inhibition was 1.49% (inactive).

As for `Cc1cccc(-n2c(O)c(C=NC34CN5CN(CN(C5)C3)C4)c(=O)[nH]c2=O)c1`, the inhibition is -14.4% (inactive).

`Cc1ccccc1N1C(=O)NC(=O)/C(=C\c2cc(C)n(C)c2C)C1=O`: the inhibition is 2.98% (inactive).

Turning to `O=C(NCC(c1cccnc1)N1CCN(c2ccccc2)CC1)Oc1ccccc1` (centres undefined), the inhibition is 86.7% (active).

Regarding `O=C(O)CCn1cc(C=C2C(=O)NC(=S)NC2=O)c(-c2cccc(Br)c2)n1`, the inhibition was -7.24% (inactive).

`NC(=O)Cn1cc(C(=O)c2ccccc2F)c2ccccc21`: the inhibition is -6.3% (inactive).

For the compound `COC(=O)N1C(c2ccccc2)C1c1ccccc1` (centres undefined), the inhibition was -7.32% (inactive).

For the compound `CCC(=NCCc1ccccc1)c1c(O)n(C2CCCCC2)c(=O)[nH]c1=O`, the inhibition was 21% (inactive).

Consider `CN1C2C=C(N(C(=O)c3ccc(Cl)cc3)c3ccccc3)CC1CC2` (centres undefined), for which the inhibition is -6.27% (inactive).

Take `COc1ccc(NC(=O)N2CCC3(CC2)OCCO3)c(OC)c1`: the inhibition is -0.24% (inactive).

Turning to `Cc1ccc(-n2c(-c3ccc([N+](=O)[O-])cc3)nc3ccccc3c2=O)cc1`, the inhibition is 0.86% (inactive).

Take `Fc1ccc(N2CCN(Cc3ccc4c(c3)OCO4)CC2)cc1`: the inhibition was 44.5% (inactive).

`O=C(Nc1cccc2ccccc12)N1CCC2(CC1)OCCO2`: the inhibition was 0.77% (inactive).

Turning to `COC(=O)C(O)(c1ccc(NC(=O)c2ccco2)c(OC)c1)C(F)(F)F` (centres undefined), the inhibition is -2.15% (inactive).

Source of the values: PubChem BioAssay AID1063 (University of Pittsburgh Molecular Library Screening Center, 2008).
